From PubChem BioAssay (NCATS) come the findings set out here.

Experiment [1] can be described thus: Primary qHTS for inhibitors of SARS-S pseudo-typed particle cell entry (AID 1479145). For activity change, negative = inhibition: % is set by controls: 0 for no effect and ±100 for the full control effect. Note: nearly all actives have a fitted effect of over 45% in size. The conditions noted are these: outcome: dose series up to 57.1 µM unless noted. On the technique in general: In qHTS, concentration-response curves come from the screen itself.
The nature of experiment [2]: Primary qHTS for Huh7 cytotoxicity: counterscreen for inhibitors of MERS-S pseudotyped particle cell entry (AID 1479147). For activity change, negative = cytotoxicity: % is set by controls: 0 for no effect and ±100 for the full control effect. Conditions: outcome: dose series up to 57.1 µM unless noted.
Experiment [3] is described as follows: Primary qHTS for inhibitors of MERS-S pseudo-typed particle cell entry (AID 1479149). Note: nearly all actives have a fitted effect of over 60% in size. The conditions noted are these: outcome: dose series up to 57.1 µM unless noted.
Experiment [4] in a line: Primary qHTS for Vero E6 cytotoxicity: counterscreen for inhibitors of SARS-S pseudo-typed particle cell entry (AID 1479150). For activity change, negative = cytotoxicity: % is set by controls: 0 for no effect and ±100 for the full control effect. Conditions: outcome: dose series up to 57.1 µM unless noted.
Experiment [5] in a line: Cytotoxicity counterscreen for inhibitors of SARS-CoV-2 cell entry (AID 1645845). For activity change, negative = cytotoxicity: % is set by controls: 0 for no effect and ±100 for the full control effect. Note: nearly all actives have a fitted effect of over 50% in size. Conditions: outcome: dose series up to 57.1 µM unless noted. Summed up: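 48 h compound treatment (after 1 h preincubation), HEK293-ACE2 cells, 37 C/5% CO2; ATP luminescence endpoint; normalized to cell wells and media blanks.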
The nature of experiment [6]: Primary qHTS to identify inhibitors of SARS-CoV-2 cell entry (AID 1645846). Note: nearly all actives have a fitted effect of over 45% in size. The conditions noted are these: SARS-CoV-2 pseudovirus cell entry assay, luminescence; activity change, negative = inhibition: at 57.1 µM (top of the series) unless noted. Summed up:
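Inhibition of spike-mediated entry was scored in human ACE2-transfected Expi293F cells. Particles were MLV-pseudotyped with Wuhan-Hu-1 S carrying a 19-aa C-terminal deletion; signal was luciferase after two days, scaled between spike PP and fusion-protein-free PP.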

The target of experiment [7] is Nuclear receptor subfamily 1 group I member 3 (Homo sapiens) (UniProt Q14994). In words: Primary qHTS for antagonist of constitutive androstane receptor (CAR) against the NCATS DSHEA and TCM libraries (AID 1794836; active = well fitted curve in the direction sought with a large enough effect; an effect the other way counts as inactive or inconclusive;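 note: HepG2 cells stably expressing hCAR with CYP2B6 luciferase reporter stimulated by CITCO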). Summed up:
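Antagonist mode: CAR reporter luminescence (ONE-Glo) in HepG2-CYP2B6-hCAR cells stimulated with 48 uM CITCO (final) over 24 h at 37 C, compounds titrated; viability read first by CellTiter-Fluor fluorescence.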

Experiment [8] has as its target Glutathione peroxidase 1 (Homo sapiens) (UniProt P07203). In words: Primary qHTS Assay for Inhibitors of Recombinant Selenoprotein Glutathione Peroxidase 1 (GPX1) (AID 1845191; active = well fitted curve in the direction sought with a large enough effect; an effect the other way counts as inactive or inconclusive; note: nearly all actives have a fitted effect of over 65% in size). A digest of the protocol: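 10 nM GPX1 + cpd, 30 min RT; start w/ 1 mM GSH, 0.5 mM cumene hydroperoxide, 0.5 mM NADPH, 100 nM GR, 0.01% BSA; buffer 50 mM Tris-HCl pH 7.5, 2 mM EDTA, 150 mM NaCl; Fl 340/450, 0 & 15 min.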

For experiment [9], the target named is Phospholipid hydroperoxide glutathione peroxidase GPX4 (Homo sapiens) (UniProt P36969). In words: Primary qHTS Assay for Inhibitors of Recombinant Selenoprotein Glutathione Peroxidase 4 (GPX4) (AID 1845192; active = well fitted curve in the direction sought with a large enough effect; an effect the other way counts as inactive or inconclusive; note: nearly all actives have a fitted effect of over 65% in size). Summed up: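 NADPH consumption, followed by fluorescence at 340/450 nm between 0 and 15 min, reports GPX4 activity via coupled glutathione reductase (100 nM). Enzyme 200 nM was pre-exposed to compound 30 min; 0.5 mM cumene hydroperoxide and 1 mM GSH served as substrates.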

Experiment [10] is described as follows: KB-8-5-11 P-gp reporter qHTS against the NCATS DSHEA and TCM libraries (AID 1919977; active = well fitted curve in the direction sought with a large enough effect; an effect the other way counts as inactive or inconclusive; note: 0% is about no effect). A digest of the protocol: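 KB-8-5-11, 500 cells/well, DMEM/10% FBS without colchicine; 4 h attach; cpd titrations, 72 h, 37C/5% CO2; CellTiter-Glo, 30 min RT, luminescence.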
Experiment [11] concerns the target Bile acid receptor (Homo sapiens) (UniProt Q96RI1). Kind of experiment: qHTS assay for small molecule agonists of farnesoid X receptor signaling (AID 588527).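 Note: 0% = vehicle basal and 100% = reference agonist.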 The conditions noted are these: HEK293T FXR-UAS-bla, beta-lactamase ratio, 16 h; stronger effect = higher value. A digest of the protocol: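 Agonist-mode beta-lactamase reporter in GeneBLAzer FXR-UAS-bla HEK293T cells, titration up to 92 uM, 16 h exposure at 37 C, CCF4 fluorescence. Response scaled to DMSO (0%) and 100 uM chenodeoxycholic acid (100%), then Hill-fitted for EC50 and efficacy.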

Experiment [12] deals with Peroxisome proliferator-activated receptor delta (Homo sapiens) (UniProt Q03181). Kind of experiment: qHTS assay for small molecule agonists of peroxisome proliferator-activated receptor delta signaling (AID 588534).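 Note: 0% = DMSO basal wells and 100% = positive control agonist at 10 µM.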 Summed up:
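Reporter cells were plated and held 5 hrs at 37 C before compounds were added. After 18 hrs at 37 C, CCF4 dye was loaded for 2 hrs at RT and fluorescence measured.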

SMILES strings stand for the structures. “And” between values parts separate entries of the source, which are not always exact repeats. Equal entries are not always repeated. Records with an inconclusive call do not appear. The source made the active and inactive calls. Unless noted, calls come from the whole dose curve. Numbered stars: 1 amine (or outer) side, 2 acyl side, 3 side chain; on linkers, the order of the positions; unused ones are H or OH. Bridge positions count the residues as written; N and C are the ends. Square brackets hold non-standard residues; d marks the D form. Peptide text beside a SMILES is read from it. * marks the point of attachment. X6 = NC1=N[C@@H](O)C[C@H]([C@H](N[*:1])C(=O)[*:2])N1; ΔAla(Z-3-ureido) = NC(=O)N/C=C(\N)C(=O)O; β3hOrn = NCCC[C@H](N)CC(=O)*; Dap = NC[C@H](N)C(=O)O

Chain of Peroxisome proliferator-activated receptor delta (Homo sapiens) (Q03181 whole entry, looked up): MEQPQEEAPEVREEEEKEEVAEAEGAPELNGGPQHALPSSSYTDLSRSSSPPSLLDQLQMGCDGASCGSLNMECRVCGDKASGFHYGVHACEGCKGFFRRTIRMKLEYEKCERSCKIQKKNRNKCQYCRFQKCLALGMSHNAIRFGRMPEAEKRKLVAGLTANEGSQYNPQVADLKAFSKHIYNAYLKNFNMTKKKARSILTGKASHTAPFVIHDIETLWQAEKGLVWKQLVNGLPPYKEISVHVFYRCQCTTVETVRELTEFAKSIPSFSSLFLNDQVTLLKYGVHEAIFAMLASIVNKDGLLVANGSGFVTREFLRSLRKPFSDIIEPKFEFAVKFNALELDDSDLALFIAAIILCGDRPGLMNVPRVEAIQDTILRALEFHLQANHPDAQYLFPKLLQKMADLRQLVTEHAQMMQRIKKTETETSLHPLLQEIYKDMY
Chain of Phospholipid hydroperoxide glutathione peroxidase GPX4 (Homo sapiens) (P36969 whole entry, looked up): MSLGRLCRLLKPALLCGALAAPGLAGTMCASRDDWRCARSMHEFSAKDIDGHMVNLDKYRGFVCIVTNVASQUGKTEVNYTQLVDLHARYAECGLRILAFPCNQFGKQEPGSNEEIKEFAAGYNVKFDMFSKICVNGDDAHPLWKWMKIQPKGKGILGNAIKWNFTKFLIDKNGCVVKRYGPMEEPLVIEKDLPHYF
Chain of Glutathione peroxidase 1 (Homo sapiens) (P07203 whole entry, looked up): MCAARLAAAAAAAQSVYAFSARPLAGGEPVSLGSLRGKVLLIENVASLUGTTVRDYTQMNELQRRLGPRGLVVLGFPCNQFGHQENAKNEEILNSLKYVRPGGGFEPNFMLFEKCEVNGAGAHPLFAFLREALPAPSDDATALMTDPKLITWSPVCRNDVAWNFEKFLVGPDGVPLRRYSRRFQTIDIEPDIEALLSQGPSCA
Chain of Nuclear receptor subfamily 1 group I member 3 (Homo sapiens) (Q14994 whole entry, looked up): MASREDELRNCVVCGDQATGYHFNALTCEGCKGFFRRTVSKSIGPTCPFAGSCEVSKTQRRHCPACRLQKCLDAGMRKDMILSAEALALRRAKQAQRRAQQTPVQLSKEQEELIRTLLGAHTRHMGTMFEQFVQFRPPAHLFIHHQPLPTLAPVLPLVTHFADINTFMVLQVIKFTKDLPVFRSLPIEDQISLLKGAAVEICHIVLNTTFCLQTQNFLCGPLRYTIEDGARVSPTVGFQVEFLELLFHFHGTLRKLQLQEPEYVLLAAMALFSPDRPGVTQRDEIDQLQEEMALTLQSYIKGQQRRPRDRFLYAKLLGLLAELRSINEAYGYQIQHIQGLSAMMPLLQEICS
Chain of Bile acid receptor (Homo sapiens) (Q96RI1 whole entry, looked up): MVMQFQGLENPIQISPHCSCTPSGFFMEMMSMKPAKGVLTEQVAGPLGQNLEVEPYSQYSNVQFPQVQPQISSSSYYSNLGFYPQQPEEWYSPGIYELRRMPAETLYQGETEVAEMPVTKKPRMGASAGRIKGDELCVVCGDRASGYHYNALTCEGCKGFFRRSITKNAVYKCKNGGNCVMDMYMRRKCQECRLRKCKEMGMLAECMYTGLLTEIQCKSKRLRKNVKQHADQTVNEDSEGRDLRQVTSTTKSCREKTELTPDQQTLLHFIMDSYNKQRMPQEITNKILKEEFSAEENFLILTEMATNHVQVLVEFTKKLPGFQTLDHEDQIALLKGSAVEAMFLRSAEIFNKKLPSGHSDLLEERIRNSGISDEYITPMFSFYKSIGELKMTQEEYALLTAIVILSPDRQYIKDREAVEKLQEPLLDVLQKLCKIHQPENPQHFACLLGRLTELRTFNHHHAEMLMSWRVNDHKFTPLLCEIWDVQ

Consider `NC[C@@H]1O[C@H](O[C@H]2[C@@H](O)[C@H](O[C@@H]3[C@@H](O)[C@H](N)C[C@H](N)[C@H]3O[C@H]3O[C@H](CO)[C@@H](O)[C@H](O)[C@H]3N)O[C@@H]2CO)[C@H](N)[C@@H](O)[C@@H]1O`, for which the activity change, negative = inhibition in [1] is -8.64% [at 0.573 µM] (inactive). Besides, the outcome was “inactive [at 0.573 µM]” in experiment [2], “inactive [at 0.573 µM]” in experiment [3] and “inactive [at 0.702 µM]” in experiment [6]. Besides, the activity change, negative = cytotoxicity was -20.5% [at 0.573 µM] (inactive) in [4] and -2.38% [at 0.702 µM] (inactive) in experiment [5].

Consider `C[C@]12CCC3=C4CCC(=O)C=C4CC[C@H]3[C@@H]1CC[C@@]2(O)CC#N`, for which the Potency entry in [1], in experiment [2], in experiment [3], in experiment [4] and in experiment [5] was “inactive” in each case. Also, the activity change, negative = inhibition in [6] was -3.65%.

Consider `CC[C@H]1OC(=O)C[C@@H](O)[C@H](C)[C@@H](O[C@@H]2O[C@H](C)[C@@H](O[C@H]3C[C@@](C)(O)[C@@H](O)[C@H](C)O3)[C@H](N(C)C)[C@H]2O)[C@@H](CC=O)C[C@@H](C)C(=O)/C=C/C(C)=C/[C@@H]1CO[C@@H]1O[C@H](C)[C@@H](O)[C@@H](OC)[C@H]1OC`, for which the Potency result in [1], in [2], in experiment [3], in [4], in experiment [5] and in [6] was “inactive” throughout.

`CC(C)=CCCC(C)=CCCC(C)=CCCC=C(C)CCC=C(C)CCC=C(C)C`: the Potency result in experiment [1], in experiment [2], in [3], in [4] and in experiment [5] was “inactive” each time. In addition, the activity change, negative = inhibition in [6] was -5.81%.

With `CC(=O)CCC1C(=O)N(c2ccccc2)N(c2ccccc2)C1=O`, the Potency result in experiment [1], in experiment [2], in [3], in experiment [4] and in experiment [5] was “inactive” throughout. The activity change, negative = inhibition in experiment [6] is -21%.

As for `NC(=S)NS(=O)(=O)c1ccc(N)cc1`, the Potency result in experiment [1], in [2], in [3], in [4] and in experiment [5] was “inactive” in each case. For the same compound, the activity change, negative = inhibition in [6] was -18.4%.

`C=CC[N+]1([C@H]2C[C@H]3[C@@H]4CC[C@H]5C[C@H](O)[C@@H](N6CCOCC6)C[C@]5(C)[C@H]4CC[C@]3(C)[C@H]2OC(C)=O)CCCC1`: the Potency entry in experiment [1], in [2], in experiment [3], in experiment [4] and in experiment [5] was “inactive” in each case. The activity change, negative = inhibition in [6] is -19.7% and -28.9%.

On to `NCCC[C@H](N)CC(=O)N[C@H]1CNC(=O)[C@H]([C@H]2C[C@H](O)N=C(N)N2)NC(=O)/C(=C/NC(N)=O)NC(=O)[C@H](CO)NC(=O)[C@H](CO)NC1=O` (β3hOrn-[Dap]SS[ΔAla(Z-3-ureido)][X6]; lactam 1-C), for which the Potency entry in [1], in experiment [2], in experiment [3], in experiment [4], in experiment [5] and in experiment [6] was “inactive” throughout.

For the compound `Cc1ncc(COP(=O)(O)O)c(C)c1O`, the Potency entry in experiment [1], in experiment [2], in experiment [3], in [4], in [5] and in [7] was “inactive” each time. For the same compound, the activity change, negative = inhibition in experiment [6] was -31.2%.

As to `CC(CCc1ccc(O)cc1)NCC(O)c1ccc(O)cc1` (stereo not drawn), the Potency entry in [1], in experiment [2], in experiment [3], in [4], in experiment [5] and in [6] was “inactive” in each case.

With `CCCCOc1ccc(C[N+]2(C)C3CCC2CC(OC(=O)[C@H](CO)c2ccccc2)C3)cc1` (stereo partly drawn), the Potency result in experiment [1], in experiment [2], in experiment [3], in experiment [4], in experiment [5] and in experiment [8] was “inactive” throughout. Moreover, the Potency result in [9] was “inactive”. Moreover, in experiment [6], the activity change, negative = inhibition is -21.1%.

Consider `CC(=O)OC1CC2CCC1(C)C2(C)C` (stereo not drawn), for which the Potency result in [1], in experiment [2], in experiment [3], in experiment [4], in experiment [5] and in experiment [7] was “inactive” in each case. Also, in [10], the Potency entry was “inactive”. For the same compound, the activity change, negative = inhibition in experiment [6] was -37.9%.

Turning to `C=CCCCCCCCCC(=O)O[C@H]1CC[C@H]2[C@@H]3CCC4=CC(=O)C=C[C@]4(C)[C@H]3CC[C@]12C`, the Potency result in [1], in [2], in [3], in experiment [4], in experiment [5] and in experiment [8] was “inactive” in each case. Also, in experiment [9], the Potency result was “inactive”.

As to `CC1=CCC(C(C)(C)O)CC1` (stereo not drawn), in experiment [11], the activation was -1.09% (inactive). The result in experiment [12] was inactive. Moreover, the Potency entry in experiment [1], in experiment [2], in experiment [3], in experiment [4], in experiment [5] and in experiment [10] was “inactive” in each case.

For the compound `OC[C@H]1O[C@@](CO)(O[C@H]2O[C@H](CO)[C@@H](O)[C@H](O)[C@H]2O)[C@@H](O)[C@@H]1O`, the call in experiment [12] was inactive. In addition, the Potency result in experiment [1], in experiment [2], in experiment [3], in [4] and in [5] was “inactive” throughout.
